The list is not random: actives were taken first. Their share in the collection is about 6.5%.
VACV Venus inh: inhibitors of vaccinia virus (Venus reporter); Vaccinia virus Venus reporter expression, fluorescence; Potency, µM (doses to about 36.5 µM), inactives show at the highest dose activity change, negative = inhibition, hits mostly inhibitors; 0.46% of 330,000 active; AID 720580; calls by dose curve; tested in A549 cells; further: potency means the concentration at half of the fitted maximal effect; nearly all actives have a fitted effect of over 30% in size
HCMV antiviral: blocks human cytomegalovirus replication; HFF cells, HCMV-luciferase reporter, 72 h; hits give low values; activity change, negative = inhibition, % at 57.5 µM; 4.5% of 410,000 active; AID 1259415; in the data active means activity change below about -60%; inconclusive means no clear call, values can overlap the other calls; inactive means above about -39%
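Steps: HFFs plated, 16 h 37C; compounds added; HCMV-luciferase added to MOI 1 PFU/cell; 72 h 37C; OneGlo reagent, 5 min room temperature; luminescence read, normalized to controls.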
Lassa entry inh: inhibitors of Lassa virus binding or cell entry; Lassa virus pseudotype entry inhibition, cell reporter; Potency, µM (doses to about 37.9 µM), inactives show at the top dose activity change, negative = inhibition, most hits filed as inhibitors; 1.2% of 300,000 active; calls by dose curve; tested in HEK293 cells; further: potency means the concentration at half of the fitted maximal effect; nearly all actives have a fitted effect of over 50% in size
FMDV inh: antivirals against foot and mouth disease virus | FMDV antiviral cell-based qHTS | Potency, µM (highest dose often 57.9 µM), for the others: at the top dose activity change, negative = inhibition, hits mostly inhibitors | 1.2% of 410,000 active | AID 1159524; calls by dose curve; tested in HEK293T cells; further: read-out not given here; potency means the concentration at half of the fitted maximal effect; nearly all actives have a fitted effect of over 45% in size
VACV mCherry inh: vaccinia inhibition (mCherry reporter); Vaccinia virus mCherry reporter infection, fluorescence; 0.63% of 310,000 active; AID 720579; Potency, µM (doses to about 36.5 µM), for inactives: at the highest dose activity change, negative = inhibition, usual class: inhibitors; calls by dose curve; tested in A549 cells; further: potency means the concentration at half of the fitted maximal effect; nearly all actives have a fitted effect of over 35% in size
Marburg entry inh: inhibitors of Marburg virus binding or cell entry. Marburg virus pseudotyped entry inhibition, cell reporter. 1.8% of 300,000 active. Potency, µM (series often up to 37.8 µM), for the others: top-dose activity change, negative = inhibition, hits mostly inhibitors. AID 540276; calls by dose curve; tested in HEK293 cells; further: potency means the concentration at half of the fitted maximal effect
An asterisk follows results filed as active; i = inactive; ? = inconclusive; . = no result shown; + = active, no number; ! = a repeat was not active; [ ] = dose if it differs, or a comment. On the % scale 0 is the no-effect control and ±100 the full control effect.

SMILES | VACV Venus inh | HCMV antiviral | Lassa entry inh | FMDV inh | VACV mCherry inh | Marburg entry inh
COc1ccc(C(=O)NCC(=O)OCC(=O)c2ccc3ccccc3c2)cc1 | -14% | . | . | . | -17% | .
CC(=O)Nc1ccccc1-c1nc2ccccc2n(C(C)C(=O)Nc2cccc(C)c2C)c1=O (stereo not given) | -10% | 9 | 1%[46.1 µM] | -15% | i | -1%[46.1 µM]
Cc1ccc(O[C@@H]2[C@H](O)CO[C@H]2C=CC#Cc2ccc(C(C)(C)C)cc2)cc1 | . | . | ? | . | . | -35%[14.2 µM]
Cc1cccc(/C=C/C(=O)c2ccc([N+](=O)[O-])o2)c1 | 11µM* | -103* | . | 25µM* | ? | .
O=C(O)c1cc(O)c2c(c1)[C@H]([C@H]1c3cc(C(=O)O)cc(O)c3C(=O)c3c(O[C@@H]4OC(CO)C(O)C(O)C4O)cccc31)c1cccc(O[C@@H]3OC(CO)C(O)C(O)C3O)c1C2=O (stereo not given in full) | . | . | 15% | . | . | ?
CCCCCc1ccc(-c2cn(Cc3ccc4c(c3)C(=O)c3ccccc3C4=O)nn2)cc1 | -13% | . | . | . | -17% | .
COc1ccc(CCNC(=O)c2ccc3c(c2)N(Cc2ccccc2C)C(=O)c2ccccc2S3)cc1OC | -15% | -79* | ? | -22% | -18% | .
Cc1ccc(NC(=O)COC(=O)c2ccccc2OCC(=O)N(C)C)cc1 | -11% | . | . | . | -4% | .
O=C(CSc1nc(-c2ccccc2)cs1)N1CCN(C(=O)c2ccco2)CC1 | . | -103* | 3% | ? | . | 20%
CCC(=O)Nc1ccccc1C(=O)NC1CCCCC1 | -1% | -110* | -2% | -7% | i | 3%
Cc1ccc(N2C(=O)N(Cc3cccc(Cl)c3)c3ccccc3S2(=O)=O)cc1 | -16% | ? | -27%[46.1 µM] | -17% | -16% | .
O=[N+]([O-])c1cccc(N/N=C/c2cc([N+](=O)[O-])ccc2O)c1 | -24% | -9 | ? | -27% | -22% | ?
CCc1ccc(CC2S/C(=C(\C#N)C(C)=O)NC2=O)cc1 (stereo not given) | . | -90* | 5.8µM* | 26% | . | ?
NC[C@H](O)c1ccc(O)c(O)c1 | -4% | -28 | ? | -11% | -14% | 14µM*!
COc1ccccc1NC(=S)N(Cc1ccc(C)cc1)Cc1ccccn1 | -4% | -8 | -29%[46.1 µM] | 0% | 0% | ?
COc1ccc(C(=O)CCC(=O)NCCc2c[nH]c3ccccc23)cc1 | -10% | -104* | -23%[46.1 µM] | -18% | -12% | 8%[46.1 µM]
C=CCN=C(C)C1=C(O)CCC1=O | -10% | 24 | ? | 3% | . | 10%
Cc1csc(SCC(=O)c2cc(C)n(Cc3cccs3)c2C)n1 | ? | -94* | 0.79µM* | 11µM* | -30% | 0.5µM*
COc1ccc(/C=N/N=C/c2ccc(OC)c(OC)c2)cc1OC | . | 16 | -2% | 10% | . | 5%
Cc1ccc(-c2ccnc3cc(C)nn23)cc1 | . | ? | . | 26% | . | .
O=Cc1cnc(N2CCN(Cc3ccccc3)CC2)s1 | -12% | -64* | -15%[46.1 µM] | -13% | i | 12%[46.1 µM]
CCN(CC)c1ccc(CNCCc2ccc(F)cc2)cc1 | -8% | 9 | ? | ? | 10µM* | ?
COc1ccc(S(=O)(=O)Nc2ccc3c(c2)C(=O)N([C@H](C)CO)C[C@H](C)[C@@H](CN(C)S(=O)(=O)c2ccc(OC)cc2)O3)cc1 | ? | -92* | . | -8% | ? | .
COc1ccc(CNC(=O)C2CCCN(S(=O)(=O)N3CCC(C)CC3)C2)c(OC)c1 (stereo not given) | -20% | + | -12%[46.1 µM] | 7% | -2% | 1%[46.1 µM]
COc1ccc(CN(C2CCCC2)S(=O)(=O)c2ccccc2Br)cc1 | . | . | . | . | . | 13µM*
O=C1C[C@H]2C=CCc3cccc(c32)CN1Cc1ccc(Br)cc1 | -14% | . | . | . | -4% | .
NC(N)=NC(=O)c1nc(Cl)c(N2CCCCCC2)nc1N | ? | -22 | ? | -14% | -20% | 7.1µM*
CCCCCCCCN1C(=O)[C@@H](CC(=O)NCC23CC4CC(CC(C4)C2)C3)C[C@@]2(C(=O)OC)C1=C[C@H](C(C)(C)C)O[C@@H]2C | . | -29 | . | . | . | .
C=C(C)CNC(=S)NNC(=O)CCn1c2ccc(Cl)cc2c2cc(Cl)ccc21 | ? | -82* | ? | -27% | -28% | -15%
Cn1cnc([N+](=O)[O-])c1Oc1cccc(O)c1 | ? | -16 | -21% | 40µM* | ? | -4%

Compound activity (PubChem)
